Among the targets are FOS;FOSL1 (Homo sapiens;Homo sapiens, UniProt P01100;P15407 128-201;96-169, |); FOS;NFE2 (Homo sapiens;Homo sapiens, UniProt P01100;Q16621 128-201;221-337, |); FOS;NFE2L1 (Homo sapiens;Homo sapiens, UniProt P01100;Q14494 128-201;609-725, |); FOS;MAFB (Homo sapiens;Homo sapiens, UniProt P01100;Q9Y5Q3 128-201;212-305, |); FOS;CREB3 (Homo sapiens;Homo sapiens, UniProt P01100;O43889 128-201;141-221, |); FOS;CREB3L3 (Homo sapiens;Homo sapiens, UniProt P01100;Q68CJ9 128-201;234-311, |); ATF5;FOS (Homo sapiens;Homo sapiens, UniProt Q9Y2D1;P01100 199-275;128-201, |); FOS;BATF (Homo sapiens;Homo sapiens, UniProt P01100;Q16520 128-201;17-90, |); FOS;BATF2 (Homo sapiens;Homo sapiens, UniProt P01100;Q8N1L9 128-201;8-85, |).

Experiment in all cases: SELEX-seq (CSI, HT-SELEX, round 3); SELEX-seq: 1x PBS (10 mM phosphate, 137 mM NaCl, 2.7 mM KCl) pH 7.6, 2.5 mM DTT, 50 ng/ul poly dI-dC, 0.1% BSA, 50 nM biotinylated bZIP (1:3 with partner for heterodimers), 100 nM library, room temperature, 1 h, 3 rounds; high values mean tight binding
Holding throughout (conditions): protein: recombinant;recombinant; copies: 1;1; dsDNA, one strand shown

The next test addresses T1, JUNB;CREBZF (Homo sapiens;Homo sapiens, UniProt P17275;Q9NS37 259-332;195-272, |).
T1 sequence 1: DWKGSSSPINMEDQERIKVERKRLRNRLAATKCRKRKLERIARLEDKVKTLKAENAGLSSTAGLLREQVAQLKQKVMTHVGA
T1 sequence 2: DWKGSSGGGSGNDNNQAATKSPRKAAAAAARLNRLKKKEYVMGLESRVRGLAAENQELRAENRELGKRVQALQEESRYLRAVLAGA

Another test deals with T2, FOSL1;NFE2 (Homo sapiens;Homo sapiens, UniProt P15407;Q16621 96-169;221-337, |).
T2 sequence 1: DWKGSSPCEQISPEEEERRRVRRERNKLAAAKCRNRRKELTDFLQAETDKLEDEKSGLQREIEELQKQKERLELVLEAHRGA
T2 sequence 2: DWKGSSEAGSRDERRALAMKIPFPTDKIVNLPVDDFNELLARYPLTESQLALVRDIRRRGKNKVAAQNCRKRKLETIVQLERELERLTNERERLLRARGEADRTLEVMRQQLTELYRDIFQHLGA

The target in the next test is T3, ATF5;CEBPE (Homo sapiens;Homo sapiens, UniProt Q9Y2D1;Q15744 199-275;195-267, |).
T3 sequence 1: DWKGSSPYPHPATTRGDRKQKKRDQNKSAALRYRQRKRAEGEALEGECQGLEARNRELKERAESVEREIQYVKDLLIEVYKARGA
T3 sequence 2: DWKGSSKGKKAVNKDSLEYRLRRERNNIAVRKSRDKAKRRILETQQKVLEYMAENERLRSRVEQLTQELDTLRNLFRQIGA

A further test concerns the target T4, ATF5;JUNB (Homo sapiens;Homo sapiens, UniProt Q9Y2D1;P17275 199-275;259-332, |).
T4 sequence 1: T3 sequence 1
T4 sequence 2: T1 sequence 1

A further test addresses T5, JUNB;BATF2 (Homo sapiens;Homo sapiens, UniProt P17275;Q8N1L9 259-332;8-85, |).
T5 sequence 1: T1 sequence 1
T5 sequence 2: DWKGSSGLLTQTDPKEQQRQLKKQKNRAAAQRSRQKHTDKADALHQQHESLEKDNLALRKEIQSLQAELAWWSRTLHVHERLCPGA

Another test has as its target T6, BATF;HLF (Homo sapiens;Homo sapiens, UniProt Q16520;Q16534 17-90;216-293, |).
T6 sequence 1: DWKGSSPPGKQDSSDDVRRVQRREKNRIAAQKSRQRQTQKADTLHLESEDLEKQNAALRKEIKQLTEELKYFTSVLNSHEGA
T6 sequence 2: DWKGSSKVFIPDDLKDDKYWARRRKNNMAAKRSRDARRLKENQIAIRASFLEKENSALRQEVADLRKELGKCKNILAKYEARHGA

A further test concerns the target T7, BATF;NFIL3 (Homo sapiens;Homo sapiens, UniProt Q16520;Q16649 17-90;64-134, |).
T7 sequence 1: T6 sequence 1
T7 sequence 2: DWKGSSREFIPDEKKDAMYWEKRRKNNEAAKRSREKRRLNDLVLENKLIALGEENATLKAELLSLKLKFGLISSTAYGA

Another test has as its target T8, FOSL1;CEBPE (Homo sapiens;Homo sapiens, UniProt P15407;Q15744 96-169;195-267, |).
T8 sequence 1: T2 sequence 1
T8 sequence 2: T3 sequence 2

In another test the target is T9, FOSL1;FOSL1 (Homo sapiens;Homo sapiens, UniProt P15407;P15407 96-169;96-169, |).
T9 sequence 1: T2 sequence 1
T9 sequence 2: T2 sequence 1

The next test addresses T10, ATF5;BATF (Homo sapiens;Homo sapiens, UniProt Q9Y2D1;Q16520 199-275;17-90, |).
T10 sequence 1: T3 sequence 1
T10 sequence 2: T6 sequence 1

A further test addresses T11, ATF5;CREB3L1 (Homo sapiens;Homo sapiens, UniProt Q9Y2D1;Q96BA8 199-275;281-358, |).
T11 sequence 1: T3 sequence 1
T11 sequence 2: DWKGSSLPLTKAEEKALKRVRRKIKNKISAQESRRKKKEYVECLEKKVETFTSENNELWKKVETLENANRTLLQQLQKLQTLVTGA

FOS;FOSL1, sequence (P01100 other isoform, or with tags, fused parts or gaps |): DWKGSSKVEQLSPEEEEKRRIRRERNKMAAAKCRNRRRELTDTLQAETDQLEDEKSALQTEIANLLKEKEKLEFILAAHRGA
FOS;MAFB, sequence (P01100 other isoform, or with tags, fused parts or gaps |, chain 1 of 2): as the sequence (P01100 other isoform, or with tags, fused parts or gaps |) above
FOS;MAFB, sequence (Q9Y5Q3 other isoform, or with tags, fused parts or gaps |, chain 2 of 2): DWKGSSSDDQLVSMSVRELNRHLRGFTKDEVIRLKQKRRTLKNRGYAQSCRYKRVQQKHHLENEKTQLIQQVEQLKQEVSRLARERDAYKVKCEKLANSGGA
ATF5;FOS, sequence (P01100 other isoform, or with tags, fused parts or gaps |): as the sequence (P01100 other isoform, or with tags, fused parts or gaps |) above
FOS;NFE2, sequence (P01100 other isoform, or with tags, fused parts or gaps |): as above
FOS;BATF2, sequence (P01100 other isoform, or with tags, fused parts or gaps |): as above
FOS;NFE2L1, sequence (P01100 other isoform, or with tags, fused parts or gaps |, chain 1 of 2): as the sequence (P01100 other isoform, or with tags, fused parts or gaps |) above
FOS;NFE2L1, sequence (Q14494 other isoform, or with tags, fused parts or gaps |, chain 2 of 2): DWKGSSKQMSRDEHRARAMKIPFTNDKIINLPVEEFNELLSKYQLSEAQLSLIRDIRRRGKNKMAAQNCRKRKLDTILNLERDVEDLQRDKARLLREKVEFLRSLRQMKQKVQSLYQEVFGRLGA
FOS;CREB3L3, sequence (P01100 other isoform, or with tags, fused parts or gaps |, chain 1 of 2): as the sequence (P01100 other isoform, or with tags, fused parts or gaps |) above
FOS;CREB3L3, sequence (Q68CJ9 other isoform, or with tags, fused parts or gaps |, chain 2 of 2): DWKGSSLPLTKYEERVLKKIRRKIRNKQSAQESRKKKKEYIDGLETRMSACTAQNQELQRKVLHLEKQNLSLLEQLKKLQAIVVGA
FOS;CREB3, sequence (P01100 other isoform, or with tags, fused parts or gaps |, chain 1 of 2): as the sequence (P01100 other isoform, or with tags, fused parts or gaps |) above
FOS;CREB3, sequence (O43889 other isoform, or with tags, fused parts or gaps |, chain 2 of 2): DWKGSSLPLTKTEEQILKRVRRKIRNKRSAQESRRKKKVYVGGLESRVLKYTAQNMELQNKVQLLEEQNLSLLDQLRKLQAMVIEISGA
FOS;BATF, sequence (P01100 other isoform, or with tags, fused parts or gaps |, chain 1 of 2, one chain of several): as the sequence (P01100 other isoform, or with tags, fused parts or gaps |) above

On to ATGACGGAAT, for which the binding signal with JUNB;CREBZF was 0.00176 relative CSI intensity (max = 1); with FOSL1;NFE2 it was 0.0575 relative CSI intensity (max = 1); with FOS;FOSL1, 0.0281 relative CSI intensity (max = 1); with FOS;NFE2, 0.00162 relative CSI intensity (max = 1); with FOS;NFE2L1 it was 0.00712 relative CSI intensity (max = 1); with FOS;MAFB, 0.00352 relative CSI intensity (max = 1). Moreover, the binding signal with FOS;CREB3 was 0.0131 relative CSI intensity (max = 1); with FOS;CREB3L3 it was 0.00582 relative CSI intensity (max = 1); with ATF5;CEBPE it was 0.047 relative CSI intensity (max = 1); in the test with ATF5;JUNB it was 0.00218 relative CSI intensity (max = 1); in the test with ATF5;FOS, 0.0159 relative CSI intensity (max = 1).
Regarding ATGACGTCAT, the binding signal with JUNB;BATF2 was 1 relative CSI intensity (max = 1); with JUNB;CREBZF it was 1 relative CSI intensity (max = 1); in the test with BATF;HLF, 0.814 relative CSI intensity (max = 1); with BATF;NFIL3, 1 relative CSI intensity (max = 1); with FOSL1;CEBPE, 0.0518 relative CSI intensity (max = 1); with FOSL1;FOSL1 it was 1 relative CSI intensity (max = 1). The binding signal in the test with FOSL1;NFE2 was 0.466 relative CSI intensity (max = 1); in the test with FOS;BATF, 1 relative CSI intensity (max = 1); in the test with FOS;FOSL1, 0.96 relative CSI intensity (max = 1); in the test with FOS;NFE2 it was 0.106 relative CSI intensity (max = 1); with FOS;NFE2L1, 0.472 relative CSI intensity (max = 1); with FOS;MAFB, 0.278 relative CSI intensity (max = 1). Also, the binding signal with FOS;BATF2 is 1 relative CSI intensity (max = 1); with FOS;CREB3, 1 relative CSI intensity (max = 1); with FOS;CREB3L3, 0.751 relative CSI intensity (max = 1); with ATF5;CEBPE, 0.364 relative CSI intensity (max = 1); with ATF5;JUNB it was 1 relative CSI intensity (max = 1); with ATF5;BATF it was 0.864 relative CSI intensity (max = 1). Also, the binding signal with ATF5;FOS and in the test with ATF5;CREB3L1 was 1 relative CSI intensity (max = 1) each time.
With CCTGACGTCA, the binding signal in the test with JUNB;BATF2 is 0.0149 relative CSI intensity (max = 1); with BATF;HLF, 0.0974 relative CSI intensity (max = 1); with FOSL1;CEBPE it was 0.00153 relative CSI intensity (max = 1); with FOSL1;FOSL1 it was 0.0039 relative CSI intensity (max = 1); with FOSL1;NFE2 it was 0.0335 relative CSI intensity (max = 1); with FOS;BATF, 0.0057 relative CSI intensity (max = 1). Besides, the binding signal with FOS;NFE2 was 0.00384 relative CSI intensity (max = 1); in the test with FOS;MAFB, 0.0128 relative CSI intensity (max = 1); with FOS;BATF2, 0.00375 relative CSI intensity (max = 1); with FOS;CREB3, 0.0122 relative CSI intensity (max = 1); with ATF5;CEBPE, 0.073 relative CSI intensity (max = 1); with ATF5;JUNB it was 0.0543 relative CSI intensity (max = 1). The binding signal with ATF5;BATF was 0.0188 relative CSI intensity (max = 1); with ATF5;FOS, 0.0125 relative CSI intensity (max = 1); with ATF5;CREB3L1, 0.00567 relative CSI intensity (max = 1).
For ATGACGTAAT, the binding signal is 0.0936 relative CSI intensity (max = 1) with JUNB;BATF2; 0.0382 relative CSI intensity (max = 1) in the test with JUNB;CREBZF; 0.71 relative CSI intensity (max = 1) with BATF;HLF; 0.786 relative CSI intensity (max = 1) in the test with BATF;NFIL3; 0.00904 relative CSI intensity (max = 1) with FOSL1;CEBPE; 0.0331 relative CSI intensity (max = 1) with FOSL1;FOSL1. The binding signal with FOSL1;NFE2 is 0.129 relative CSI intensity (max = 1); in the test with FOS;BATF, 0.0179 relative CSI intensity (max = 1); with FOS;FOSL1, 0.0348 relative CSI intensity (max = 1); with FOS;NFE2, 0.0286 relative CSI intensity (max = 1); in the test with FOS;NFE2L1, 0.12 relative CSI intensity (max = 1); with FOS;MAFB it was 0.0637 relative CSI intensity (max = 1). In addition, the binding signal with FOS;BATF2 was 0.0531 relative CSI intensity (max = 1); in the test with FOS;CREB3L3, 0.0238 relative CSI intensity (max = 1); with ATF5;CEBPE, 0.189 relative CSI intensity (max = 1); with ATF5;JUNB it was 0.0445 relative CSI intensity (max = 1); in the test with ATF5;BATF it was 0.0375 relative CSI intensity (max = 1); in the test with ATF5;FOS, 0.00734 relative CSI intensity (max = 1). Besides, the binding signal with ATF5;CREB3L1 is 0.00877 relative CSI intensity (max = 1).
As for ATGACGCAAT, the binding signal in the test with JUNB;BATF2 is 0.00872 relative CSI intensity (max = 1); with JUNB;CREBZF, 0.0122 relative CSI intensity (max = 1); with BATF;HLF it was 0.105 relative CSI intensity (max = 1); in the test with BATF;NFIL3, 0.155 relative CSI intensity (max = 1); in the test with FOSL1;CEBPE, 0.0294 relative CSI intensity (max = 1); with FOSL1;FOSL1, 0.0097 relative CSI intensity (max = 1). Also, the binding signal was 0.18 relative CSI intensity (max = 1) with FOSL1;NFE2; 0.00539 relative CSI intensity (max = 1) with FOS;BATF; 0.0408 relative CSI intensity (max = 1) with FOS;FOSL1; 0.0862 relative CSI intensity (max = 1) with FOS;NFE2; 0.49 relative CSI intensity (max = 1) with FOS;NFE2L1; 0.0613 relative CSI intensity (max = 1) with FOS;MAFB. For the same sequence, the binding signal with FOS;BATF2 is 0.00476 relative CSI intensity (max = 1); in the test with FOS;CREB3, 0.0275 relative CSI intensity (max = 1); in the test with FOS;CREB3L3, 0.00168 relative CSI intensity (max = 1); with ATF5;CEBPE, 0.245 relative CSI intensity (max = 1); in the test with ATF5;JUNB, 0.00597 relative CSI intensity (max = 1); in the test with ATF5;BATF, 0.00602 relative CSI intensity (max = 1). In the test with ATF5;FOS, the binding signal was 0.024 relative CSI intensity (max = 1).
In the case of ATGATGCAAT, the binding signal with JUNB;BATF2 was 0.00121 relative CSI intensity (max = 1); with JUNB;CREBZF, 0.00786 relative CSI intensity (max = 1); with BATF;HLF it was 0.179 relative CSI intensity (max = 1); with BATF;NFIL3, 0.0609 relative CSI intensity (max = 1); with FOSL1;CEBPE, 0.0136 relative CSI intensity (max = 1); with FOSL1;FOSL1, 0.00963 relative CSI intensity (max = 1). Also, the binding signal was 0.12 relative CSI intensity (max = 1) with FOSL1;NFE2; 0.0393 relative CSI intensity (max = 1) with FOS;NFE2; 0.174 relative CSI intensity (max = 1) in the test with FOS;NFE2L1; 0.0246 relative CSI intensity (max = 1) with FOS;MAFB; 0.00378 relative CSI intensity (max = 1) with FOS;CREB3; 0.00314 relative CSI intensity (max = 1) with FOS;CREB3L3. The binding signal in the test with ATF5;CEBPE was 0.402 relative CSI intensity (max = 1); with ATF5;JUNB, 0.00145 relative CSI intensity (max = 1); with ATF5;BATF, 0.00475 relative CSI intensity (max = 1); with ATF5;CREB3L1, 0.00221 relative CSI intensity (max = 1).

Source of the values: article PMC5349851, “Combinatorial bZIP dimers display complex DNA-binding specificity landscapes”.
